Laboratory results: PubChem BioAssay (NCATS)
Records with an inconclusive call do not appear. Entries that show only a call come without a potency. Values without a mark were called inactive. Active and inactive are the calls of the source. Calls come from the whole dose curve; as a rule, active = well fitted curve in the direction sought with a large enough effect; inconclusive = small, poorly fitted or top-dose-only effect, or another doubt; inactive = no such curve, though single readings can be large; an effect the other way counts as inactive or inconclusive.

Key:
SKOV3 = experiment: Primary qHTS to identify gynecologic anti-cancer compounds using libraries of approved drugs and bioactive compounds (AID 1345084); conditions: Gynecologic cancer cell panel viability, ATPlite luminescence, 48 h; series mostly up to 57.5 µM; note: nearly all actives have a fitted effect of over 55% in size; note: potency is the fitted concentration of half-maximal effect
Method in brief: (§1)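 Cells, 1,000 per well, plated 16 h, then exposed 48 h at 37 C to compounds. Viability by ATPlite luminescence after 15 min at room temperature.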

Tov112D = experiment: as above; conditions: Gynecologic cancer cell panel viability, ATPlite luminescence, 48 h; series mostly up to 57.5 µM
Method in brief: as §1

Tov-21-G = experiment: as above; conditions: Gynecologic cancer cell panel viability, ATPlite luminescence, 48 h; series mostly up to 57.5 µM
Method in brief: as §1

[1] = qHTS assay to identify inhibitors of the type 1 interferon - major histocompatibility complex class I in skeletal muscle: Counter screen cell viability and HiBit confirmation (AID 1347412); conditions: iHSKM muscle cells + IFN-b, HiBiT or CellTiter-Glo, 24 h, at 45.9 µM (top of the series); note: nearly all actives have a fitted effect of over 60% in size
Method in brief: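 Luminescence read-out: Nano-Glo HiBiT lytic signal from C-terminally HiBiT-tagged HLA-B in CRISPR-edited human myoblasts, plus CellTiter Glo ATP as viability counter screen. IFN-beta 4.0 ng/ml; 24 hrs treatment at 37 C, 5% CO2.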

astro = experiment: Drug repurposing screens with cells derived from glioblastoma tumor samples (AID 1345199); conditions: viability, ATP luminescence, 48 h; series mostly up to 45.9 µM; note: nearly all actives have a fitted effect of over 40% in size; note: potency is the fitted concentration of half-maximal effect
Method in brief: (§2)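 Primary testing used CD133+ neurospheres from four GBM patients, seven concentrations, 48 h exposure and ATP-based viability; confirmation added three slower-growing patient lines.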

[2] = as above; conditions: GBM patient neurospheres viability, ATP luminescence, 48 h
Method in brief: as §2

For `C=C(C)Cn1c(SCC(=O)c2cccs2)nc2sc3c(c2c1=O)CCCC3`, the Potency (SKOV3) was “inactive” and the Potency (Tov112D) was “inactive”.
For `C=C1C(=O)O[C@@H]2C[C@@]3(C)CCCC(=C)[C@]3(O)C[C@H]12`, the Potency (SKOV3) was “inactive” and the Potency (Tov112D) was “inactive”.
For `O=C(Nc1ccc(-c2ccnc(Nc3ccc(N4CCOCC4)cc3)n2)cc1)C1CCCN1` (stereo unspecified), the Potency (SKOV3) was “inactive” and the Potency (Tov112D) was “inactive”.
With `OC(c1ccc(-c2ccc(CN3CCN(Cc4ccncc4)CC3)cc2)c(F)c1)(C(F)(F)F)C(F)(F)F` the Potency (SKOV3) was “inactive”, the Potency (Tov-21-G) was “inactive” and the Potency (Tov112D) was “inactive”. It also gave an activity change, negative = inhibition ([1]; HiBiT) of -18.6% and an activity change, negative = inhibition ([1]; Viability) of -8.6%.
In the case of `C=C1CC2OC(=O)C(COC)C2C(OC(=O)/C(C)=C\C)CC2(C)OC1=CC2=O` (stereo unspecified), the Potency (SKOV3) was “inactive” and the Potency (Tov112D) was “inactive”.
`CC(=O)O[C@@H]1[C@H](O[C@@H]2O[C@@H](CO)[C@H](O)[C@H]2O)[C@@H](O[C@@H]2O[C@@H](C)[C@H](O[C@@H]3OC[C@@H](O)[C@H](O)[C@H]3O)[C@@H](O)[C@H]2O)[C@H](OC(=O)[C@]23CCC(C)(C)C[C@H]2C2=CCC4[C@@]5(C)CC[C@H](O[C@@H]6O[C@H](C(=O)O)[C@@H](O)[C@H](O)[C@H]6O[C@@H]6O[C@H](CO)[C@H](O)[C@H](O)[C@H]6O)[C@@](C)(C=O)C5CC[C@@]4(C)[C@]2(C)C[C@H]3O)O[C@@H]1C` (stereo partly specified) gave an activity change, negative = cytotoxicity (SKOV3) of 8.44% [at 6.55 µM] and an activity change, negative = cytotoxicity (Tov112D) of -3.22% [at 6.55 µM].
With `Oc1cccc(-c2c3nc(c(-c4cccc(O)c4)c4ccc([nH]4)c(-c4cccc(O)c4)c4nc(c(-c5cccc(O)c5)c5ccc2[nH]5)CC4)C=C3)c1` the Potency (SKOV3) was “inactive”, the Potency (Tov112D) was “inactive” and the Potency (astro) was 25.1 µM (active).
For `CC(=O)O[C@@H]1[C@@H](OC(C)=O)[C@H](C)O[C@@H](O[C@H]2[C@@H]3C=CO[C@@H](O[C@@H]4O[C@H](CO)[C@@H](O)[C@H](O)[C@H]4O)[C@@H]3[C@@]3(CO)O[C@@H]23)[C@@H]1OC(=O)/C=C/c1ccccc1`, the Potency (SKOV3) was “inactive” and the Potency (Tov112D) was “inactive”.
With `CCNc1nc(Nc2cc(F)c(C(=O)N3CCOCC3)cc2OC)ncc1C(F)(F)F` the Potency (SKOV3) was “inactive” and the Potency (Tov112D) was “inactive”.
For `COc1cc2c(cc1-c1c(C)noc1C)ncc1[nH]c(=O)n(C(C)c3ccccn3)c12` (stereo unspecified), the Potency (SKOV3) was 12.6 µM (active) and the Potency (Tov112D) was “inactive”.
In the case of `CC(C)S(=O)(=O)Nc1ccc(F)c(C(=O)c2c[nH]c3ncc(-c4cccnc4)cc23)c1F`, the Potency (SKOV3) was 25.1 µM (active) and the Potency (Tov112D) was “inactive”.
With `COc1ccc(C(=O)O[C@H]2C=COC=C3C=C4C(=O)N(C)C(=S)C(=O)N4[C@@H]32)cc1Oc1cc(C=O)ccc1O` the Potency (SKOV3) was “inactive” and the Potency (Tov112D) was “inactive”.
For `CC1=C(C(=O)OC2CCCCC2)C(c2ccc([N+](=O)[O-])cc2)C2=C(CC(C)(C)CC2=O)N1` (stereo unspecified), the Potency (SKOV3) was “inactive”, the Potency (Tov-21-G) was “inactive” and the Potency (Tov112D) was “inactive”.
With `C=C1C(=O)O[C@@H]2[C@H]1CC[C@H](C)C(CCC(=O)O)C2(C)O` (stereo partly specified) the Potency (SKOV3) was “inactive” and the Potency (Tov112D) was “inactive”.
With `CCn1c(=O)c(-c2ccc(-c3cncs3)cc2Cl)cc2cnc(Nc3ccc(N4CCN(C)CC4)cc3)nc21` the Potency (SKOV3) was “inactive” and the Potency (Tov112D) was “inactive”.
For `CO[C@H]1C[C@@H]2CC[C@@H](C)[C@@](O)(O2)C(=O)C(=O)N2CCCC[C@H]2C(=O)O[C@H]([C@@H](C)C[C@@H]2CC[C@@H](O)[C@H](OC)C2)CC(=O)[C@H](C)/C=C(\C)[C@@H](O)[C@@H](OC)C(=O)[C@H](C)C[C@H](C)/C=C/C=C/C=C/1C`, the Potency (SKOV3) was “inactive” and the Potency (Tov112D) was “inactive”.
In the case of `Cc1sc2c(c1C)C(c1ccc(Cl)cc1)=N[C@@H](CC(=O)Nc1ccc(OCCOCCOCCOCCNc3cccc4c3C(=O)N(C3CCC(=O)NC3=O)C4=O)cc1)c1nnc(C)n1-2` (stereo partly specified), the Potency (SKOV3) was 2.82 µM (active) and the activity change, negative = inhibition ([1]; Viability) was 0.552%.
With `CC1(C)CC[C@]2(C(=O)O[C@@H]3O[C@H](CO)[C@@H](O)[C@H](O)[C@H]3O)CC[C@]3(C)C(=CCC4[C@@]5(C)CC[C@H](O[C@@H]6O[C@H](C(=O)O)[C@H](O)[C@H](O)[C@H]6O)C(C)(C)C5CC[C@]43C)[C@@H]2C1` (stereo partly specified) the Potency (SKOV3) was “inactive” and the Potency (Tov112D) was “inactive”.
In the case of `C/C=C(\C)C(=O)O[C@H]1C=CC(=O)O[C@H]1/C=C/[C@@H](O)[C@H](C)O`, the Potency (SKOV3) was “inactive” and the Potency (Tov112D) was “inactive”.
In the case of `Cc1[nH]c(/C=C2\C(=O)Nc3ccc(F)cc32)c(C)c1C(=O)NCCN1CCCC1`, the Potency (SKOV3) was 15.8 µM (active), the Potency (Tov112D) was “inactive” and the activity change, negative = inhibition ([1]; Viability) was -1.6%.
With `C=C1C(=O)O[C@@H]2[C@H]3C(C)=CC(=O)C3=C(C)[C@@H](OC(=O)/C(C)=C\C)[C@H](O)[C@@H]12` the Potency (SKOV3) was “inactive” and the Potency (Tov112D) was “inactive”.
For `O=C(Nc1cccc2cccnc12)c1ccc(N2C(=O)[C@@H]3C4C=CC(C4)[C@@H]3C2=O)cc1`, the Potency (Tov-21-G) was 31.6 µM (active).
For `O=c1[nH]c2ccc(C#CCN3CCC(Cc4ccccc4)CC3)cc2[nH]1`, the Potency (SKOV3) was “inactive”, the Potency (Tov-21-G) was “inactive” and the Potency (Tov112D) was “inactive”.
With `CN[C@H]1CC[C@@H](c2ccc(Cl)c(Cl)c2)c2ccccc21` the Potency (SKOV3) was 28.2 µM (active), the activity, negative = cell killing ([2]; at 46.1 µM (top of the series), tumour line C) was 17.5% and the Potency ([2]; tumour line A) was 2.24 µM (active). For the same molecule, the Potency ([2]; tumour line B) was 17.8 µM (active), the Potency ([2]; tumour line D) was 6.31 µM (active) and the Potency (astro) was 20 µM (active).
For `CCn1nc(C2CCN(C(=O)CCO)CC2)nc1-c1cnc(N)c(-c2nnc(C(C)(C)C)o2)n1`, the Potency (SKOV3) was 1.78 µM (active), the Potency (Tov112D) was “inactive” and the activity change, negative = inhibition ([1]; HiBiT) was -28.4%.
